According to the supplement of paper PMC11732987, “Enantioselective OTUD7B fragment discovery through chemoproteomics screening and high-throughput optimisation” (Communications Chemistry, 2025):

How the values were obtained:
Experiment in all cases: log2 ratio of Biotin-Ahx-Ub-VS probe labelling (fragment/DMSO); higher = less target engagement (more negative = stronger competition), active = hit call of the paper (q ≤ 0.05, log2 ratio ≤ -1)
Conditions in all cases: compound concentration: 200 uM; treatment time: 3 h
USP9X = USP9X (UniProt Q93008)
Summary of the method: (§1)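 Using Biotin-Ahx-Ub-VS at 0.5 µM final for 1 h, DUBs were labelled in HEK293T lysate (495 µg per sample) that had first been treated in triplicate with fragment at 200 µM or vehicle for 3 h. NeutrAvidin enrichment, LysC and trypsin digestion and diaPASEF LC-MS/MS followed. Spectronaut label-free quantities were global-median-normalised. Values are average log2 fragment/vehicle ratios by unpaired t-test, using proteins with ≥2 unique peptides.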

UniProt O00487 = biological target: UniProt O00487
Summary of the method: as §1

UniProt O00507 = biological target: UniProt O00507
Summary of the method: as §1

UniProt P51784 = biological target: UniProt P51784
Summary of the method: as §1

UniProt Q5T2D3 = biological target: T1, UniProt Q5T2D3
T1 sequence (whole entry): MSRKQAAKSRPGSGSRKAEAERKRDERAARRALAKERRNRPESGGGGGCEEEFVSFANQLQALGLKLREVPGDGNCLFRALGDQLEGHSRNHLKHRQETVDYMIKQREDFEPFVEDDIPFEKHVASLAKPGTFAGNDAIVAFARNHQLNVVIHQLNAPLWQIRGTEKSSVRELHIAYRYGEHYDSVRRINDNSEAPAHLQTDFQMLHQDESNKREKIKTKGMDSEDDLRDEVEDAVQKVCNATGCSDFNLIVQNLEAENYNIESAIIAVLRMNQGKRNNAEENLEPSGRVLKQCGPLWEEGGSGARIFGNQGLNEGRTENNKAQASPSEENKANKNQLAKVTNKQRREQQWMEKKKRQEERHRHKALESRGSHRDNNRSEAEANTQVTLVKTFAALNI
Summary of the method: as §1

UniProt Q8TE49 = biological target: T2, UniProt Q8TE49
T2 sequence (whole entry): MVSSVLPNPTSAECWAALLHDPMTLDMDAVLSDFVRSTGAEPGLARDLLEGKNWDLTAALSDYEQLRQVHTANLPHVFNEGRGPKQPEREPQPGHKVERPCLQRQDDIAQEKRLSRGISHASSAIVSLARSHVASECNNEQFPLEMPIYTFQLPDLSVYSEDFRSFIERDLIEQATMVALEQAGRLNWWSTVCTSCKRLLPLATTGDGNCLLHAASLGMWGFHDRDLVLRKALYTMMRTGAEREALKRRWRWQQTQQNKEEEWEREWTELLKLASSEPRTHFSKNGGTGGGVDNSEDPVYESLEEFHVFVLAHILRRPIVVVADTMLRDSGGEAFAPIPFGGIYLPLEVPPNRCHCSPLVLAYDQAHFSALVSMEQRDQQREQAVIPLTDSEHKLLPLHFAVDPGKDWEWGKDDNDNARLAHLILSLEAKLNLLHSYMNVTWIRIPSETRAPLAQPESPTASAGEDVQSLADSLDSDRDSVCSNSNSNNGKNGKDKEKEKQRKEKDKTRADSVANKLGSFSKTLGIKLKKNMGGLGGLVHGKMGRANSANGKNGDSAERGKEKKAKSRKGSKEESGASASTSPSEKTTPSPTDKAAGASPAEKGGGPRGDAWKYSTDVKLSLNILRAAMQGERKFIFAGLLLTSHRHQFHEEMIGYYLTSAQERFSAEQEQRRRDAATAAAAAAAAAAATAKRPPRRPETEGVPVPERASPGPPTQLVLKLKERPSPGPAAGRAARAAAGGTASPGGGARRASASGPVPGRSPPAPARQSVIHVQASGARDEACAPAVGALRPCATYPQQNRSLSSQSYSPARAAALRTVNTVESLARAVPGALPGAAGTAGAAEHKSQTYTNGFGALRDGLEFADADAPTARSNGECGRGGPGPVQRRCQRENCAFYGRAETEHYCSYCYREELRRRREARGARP
Summary of the method: as §1

UniProt Q9P2H5 = biological target: T3, UniProt Q9P2H5
T3 sequence (whole entry): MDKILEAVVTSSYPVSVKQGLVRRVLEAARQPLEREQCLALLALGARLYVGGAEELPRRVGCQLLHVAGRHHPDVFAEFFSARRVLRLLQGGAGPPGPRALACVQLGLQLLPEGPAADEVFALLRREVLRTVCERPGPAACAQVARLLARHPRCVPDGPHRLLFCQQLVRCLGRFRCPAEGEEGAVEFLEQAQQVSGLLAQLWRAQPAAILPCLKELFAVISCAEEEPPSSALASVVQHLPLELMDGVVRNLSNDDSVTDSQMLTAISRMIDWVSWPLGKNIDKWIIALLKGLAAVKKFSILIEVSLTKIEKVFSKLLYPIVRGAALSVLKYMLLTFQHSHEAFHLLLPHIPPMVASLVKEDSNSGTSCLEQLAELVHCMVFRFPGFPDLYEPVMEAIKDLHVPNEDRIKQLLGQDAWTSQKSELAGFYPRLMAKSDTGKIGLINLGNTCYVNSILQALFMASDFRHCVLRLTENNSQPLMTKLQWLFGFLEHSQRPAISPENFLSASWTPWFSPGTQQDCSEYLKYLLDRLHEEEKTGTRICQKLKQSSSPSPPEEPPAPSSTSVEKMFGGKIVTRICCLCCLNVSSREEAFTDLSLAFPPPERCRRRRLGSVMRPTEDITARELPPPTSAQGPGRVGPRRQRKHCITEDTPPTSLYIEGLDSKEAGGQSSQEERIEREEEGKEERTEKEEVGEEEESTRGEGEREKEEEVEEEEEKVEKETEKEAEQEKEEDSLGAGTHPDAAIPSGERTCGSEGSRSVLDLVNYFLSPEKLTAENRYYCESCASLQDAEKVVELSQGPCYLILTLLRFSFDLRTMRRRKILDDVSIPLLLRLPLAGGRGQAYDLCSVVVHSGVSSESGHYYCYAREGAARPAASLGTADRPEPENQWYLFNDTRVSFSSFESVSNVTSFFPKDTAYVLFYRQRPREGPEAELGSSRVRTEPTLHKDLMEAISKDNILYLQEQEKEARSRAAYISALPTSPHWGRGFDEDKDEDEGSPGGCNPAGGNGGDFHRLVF
Summary of the method: as §1

UniProt Q9UGI0 = biological target: T4, UniProt Q9UGI0
T4 sequence (whole entry): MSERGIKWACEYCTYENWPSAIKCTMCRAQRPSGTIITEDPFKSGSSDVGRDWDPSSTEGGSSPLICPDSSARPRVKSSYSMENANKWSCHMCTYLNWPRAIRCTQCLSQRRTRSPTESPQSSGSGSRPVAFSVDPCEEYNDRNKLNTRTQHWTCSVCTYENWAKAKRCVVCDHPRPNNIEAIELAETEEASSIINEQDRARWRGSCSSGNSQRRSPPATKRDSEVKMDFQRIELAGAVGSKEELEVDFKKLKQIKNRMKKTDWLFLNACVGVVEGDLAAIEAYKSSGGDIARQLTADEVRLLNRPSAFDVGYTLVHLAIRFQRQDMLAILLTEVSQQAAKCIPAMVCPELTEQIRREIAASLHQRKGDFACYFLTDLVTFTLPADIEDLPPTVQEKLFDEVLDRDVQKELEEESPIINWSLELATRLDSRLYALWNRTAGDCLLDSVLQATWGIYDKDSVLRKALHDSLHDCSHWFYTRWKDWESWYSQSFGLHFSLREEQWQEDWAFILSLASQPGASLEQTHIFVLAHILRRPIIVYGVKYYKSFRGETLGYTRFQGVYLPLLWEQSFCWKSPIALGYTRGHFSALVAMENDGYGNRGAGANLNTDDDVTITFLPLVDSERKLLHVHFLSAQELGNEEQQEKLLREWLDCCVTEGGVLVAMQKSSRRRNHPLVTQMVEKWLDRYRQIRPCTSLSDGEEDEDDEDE
Summary of the method: as §1

YOD1 = biological target: T5, YOD1 (UniProt Q5VVQ6)
T5 sequence (whole entry): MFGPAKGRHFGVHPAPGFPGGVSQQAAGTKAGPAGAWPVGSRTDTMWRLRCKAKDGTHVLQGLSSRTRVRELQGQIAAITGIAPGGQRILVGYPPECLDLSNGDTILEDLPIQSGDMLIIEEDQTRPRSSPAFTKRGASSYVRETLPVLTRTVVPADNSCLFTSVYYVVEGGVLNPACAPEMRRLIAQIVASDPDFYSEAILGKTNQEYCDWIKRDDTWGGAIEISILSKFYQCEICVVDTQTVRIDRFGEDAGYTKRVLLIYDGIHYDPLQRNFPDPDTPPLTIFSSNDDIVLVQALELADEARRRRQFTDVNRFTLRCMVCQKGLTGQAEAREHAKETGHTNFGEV
Summary of the method: as §1

Measured: log2 ratio of Biotin-Ahx-Ub-VS probe labelling

UniProt O00507, sequence (O00507 whole entry): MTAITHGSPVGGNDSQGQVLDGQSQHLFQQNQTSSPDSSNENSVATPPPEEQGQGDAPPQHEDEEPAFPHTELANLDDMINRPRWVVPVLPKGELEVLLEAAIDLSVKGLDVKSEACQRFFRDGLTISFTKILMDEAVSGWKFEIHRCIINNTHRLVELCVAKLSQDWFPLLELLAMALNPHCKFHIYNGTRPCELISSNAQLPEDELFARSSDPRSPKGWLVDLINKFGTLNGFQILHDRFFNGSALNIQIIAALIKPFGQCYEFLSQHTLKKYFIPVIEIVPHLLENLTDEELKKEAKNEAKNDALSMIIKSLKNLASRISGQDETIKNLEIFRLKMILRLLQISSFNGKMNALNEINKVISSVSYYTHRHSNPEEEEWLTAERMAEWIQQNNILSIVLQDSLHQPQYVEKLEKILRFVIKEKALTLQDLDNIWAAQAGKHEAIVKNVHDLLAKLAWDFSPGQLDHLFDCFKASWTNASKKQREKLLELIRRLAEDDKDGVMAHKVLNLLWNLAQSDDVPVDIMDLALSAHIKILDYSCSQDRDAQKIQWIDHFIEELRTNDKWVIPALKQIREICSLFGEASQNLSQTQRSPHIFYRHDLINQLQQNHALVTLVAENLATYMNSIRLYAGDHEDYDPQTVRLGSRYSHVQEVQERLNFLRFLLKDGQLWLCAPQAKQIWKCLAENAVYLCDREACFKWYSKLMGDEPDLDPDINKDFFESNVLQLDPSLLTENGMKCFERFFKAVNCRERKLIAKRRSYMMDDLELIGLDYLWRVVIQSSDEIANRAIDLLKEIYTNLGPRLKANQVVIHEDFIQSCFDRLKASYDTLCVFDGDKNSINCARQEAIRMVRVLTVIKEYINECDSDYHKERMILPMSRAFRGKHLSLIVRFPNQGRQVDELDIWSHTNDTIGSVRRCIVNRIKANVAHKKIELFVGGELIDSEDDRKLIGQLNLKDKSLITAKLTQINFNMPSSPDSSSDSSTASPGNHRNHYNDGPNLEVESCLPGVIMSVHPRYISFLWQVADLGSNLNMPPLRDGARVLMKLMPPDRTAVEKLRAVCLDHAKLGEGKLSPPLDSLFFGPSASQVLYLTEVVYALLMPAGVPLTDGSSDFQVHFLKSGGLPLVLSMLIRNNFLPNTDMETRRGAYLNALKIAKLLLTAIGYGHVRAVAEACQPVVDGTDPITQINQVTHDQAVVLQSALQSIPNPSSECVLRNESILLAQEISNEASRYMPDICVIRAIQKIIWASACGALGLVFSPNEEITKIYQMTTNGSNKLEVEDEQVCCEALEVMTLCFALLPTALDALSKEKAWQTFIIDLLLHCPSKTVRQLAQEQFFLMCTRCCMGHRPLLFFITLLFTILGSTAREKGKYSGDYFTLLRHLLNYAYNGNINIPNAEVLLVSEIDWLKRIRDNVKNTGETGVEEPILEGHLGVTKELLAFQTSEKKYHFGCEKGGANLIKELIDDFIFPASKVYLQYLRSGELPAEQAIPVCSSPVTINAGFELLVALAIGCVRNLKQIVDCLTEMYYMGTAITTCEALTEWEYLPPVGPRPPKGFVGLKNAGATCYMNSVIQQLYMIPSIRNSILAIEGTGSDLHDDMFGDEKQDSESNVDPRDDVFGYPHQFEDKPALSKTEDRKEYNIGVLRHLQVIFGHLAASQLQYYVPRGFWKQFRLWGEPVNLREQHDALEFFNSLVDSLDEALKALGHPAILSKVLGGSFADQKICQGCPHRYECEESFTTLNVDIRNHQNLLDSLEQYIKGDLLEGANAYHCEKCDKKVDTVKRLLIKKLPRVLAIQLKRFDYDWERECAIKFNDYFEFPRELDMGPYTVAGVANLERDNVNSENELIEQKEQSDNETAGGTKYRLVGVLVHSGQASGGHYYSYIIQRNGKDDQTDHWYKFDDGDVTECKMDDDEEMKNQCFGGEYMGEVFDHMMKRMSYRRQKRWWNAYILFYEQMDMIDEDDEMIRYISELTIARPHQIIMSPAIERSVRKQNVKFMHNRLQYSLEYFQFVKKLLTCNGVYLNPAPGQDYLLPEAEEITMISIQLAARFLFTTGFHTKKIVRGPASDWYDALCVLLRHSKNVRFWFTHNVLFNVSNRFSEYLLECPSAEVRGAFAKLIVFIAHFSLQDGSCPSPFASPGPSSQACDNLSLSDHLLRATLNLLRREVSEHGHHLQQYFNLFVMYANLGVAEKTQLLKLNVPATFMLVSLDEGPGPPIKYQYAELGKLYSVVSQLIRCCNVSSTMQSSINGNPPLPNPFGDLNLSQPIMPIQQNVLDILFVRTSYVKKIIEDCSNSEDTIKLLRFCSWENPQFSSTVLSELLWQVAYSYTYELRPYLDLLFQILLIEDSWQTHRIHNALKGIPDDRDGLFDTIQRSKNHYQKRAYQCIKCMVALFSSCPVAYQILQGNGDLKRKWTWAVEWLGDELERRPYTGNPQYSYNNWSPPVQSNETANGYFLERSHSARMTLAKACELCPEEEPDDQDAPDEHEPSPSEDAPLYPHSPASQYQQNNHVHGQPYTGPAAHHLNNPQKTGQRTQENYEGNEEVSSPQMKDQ
UniProt O00487, sequence (O00487 whole entry): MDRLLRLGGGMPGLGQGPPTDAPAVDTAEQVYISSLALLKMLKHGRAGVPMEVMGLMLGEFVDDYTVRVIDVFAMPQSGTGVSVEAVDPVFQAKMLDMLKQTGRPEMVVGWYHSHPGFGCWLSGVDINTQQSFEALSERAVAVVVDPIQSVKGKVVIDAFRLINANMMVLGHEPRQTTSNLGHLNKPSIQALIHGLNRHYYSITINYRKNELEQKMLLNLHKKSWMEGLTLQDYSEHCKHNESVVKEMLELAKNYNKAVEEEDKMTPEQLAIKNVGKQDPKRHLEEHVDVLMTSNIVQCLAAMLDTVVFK
UniProt P51784, sequence (P51784 whole entry): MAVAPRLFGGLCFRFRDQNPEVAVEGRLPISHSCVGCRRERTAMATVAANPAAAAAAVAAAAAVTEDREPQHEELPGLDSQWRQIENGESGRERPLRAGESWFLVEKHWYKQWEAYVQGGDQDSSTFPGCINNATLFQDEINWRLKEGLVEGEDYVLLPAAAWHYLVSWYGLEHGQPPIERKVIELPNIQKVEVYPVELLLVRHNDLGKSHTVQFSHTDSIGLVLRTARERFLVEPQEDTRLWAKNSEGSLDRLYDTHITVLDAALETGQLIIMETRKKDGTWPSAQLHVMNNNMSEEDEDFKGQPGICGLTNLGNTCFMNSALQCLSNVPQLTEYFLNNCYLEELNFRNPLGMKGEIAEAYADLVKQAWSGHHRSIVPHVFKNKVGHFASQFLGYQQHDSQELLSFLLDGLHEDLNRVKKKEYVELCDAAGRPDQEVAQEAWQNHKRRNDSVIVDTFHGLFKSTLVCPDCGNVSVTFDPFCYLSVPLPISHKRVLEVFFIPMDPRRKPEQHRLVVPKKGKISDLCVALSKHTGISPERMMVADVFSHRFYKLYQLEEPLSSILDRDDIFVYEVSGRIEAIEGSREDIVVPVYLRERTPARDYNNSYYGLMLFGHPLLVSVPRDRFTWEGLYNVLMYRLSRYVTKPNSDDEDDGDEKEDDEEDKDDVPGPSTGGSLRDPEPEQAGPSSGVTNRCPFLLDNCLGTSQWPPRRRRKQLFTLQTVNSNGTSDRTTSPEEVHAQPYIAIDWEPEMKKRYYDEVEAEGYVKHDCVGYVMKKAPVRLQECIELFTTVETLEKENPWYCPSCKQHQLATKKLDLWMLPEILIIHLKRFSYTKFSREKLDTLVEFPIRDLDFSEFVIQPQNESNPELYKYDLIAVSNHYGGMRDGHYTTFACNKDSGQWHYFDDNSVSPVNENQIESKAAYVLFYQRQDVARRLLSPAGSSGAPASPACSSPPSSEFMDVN

O=C(CCl)NCc1noc(C2CC2)n1
inactive: USP9X -0.268 | UniProt O00487 -0.16 | UniProt O00507 -0.504 | UniProt P51784 0.0106 | UniProt Q5T2D3 -0.464 | UniProt Q8TE49 -0.385 | UniProt Q9P2H5 -0.13 | UniProt Q9UGI0 -0.133 | YOD1 -0.415
